Data reported in the supplement of paper PMC10849652.
The full data set covers some 8,800 targets. This sample favours those with a hit. About 0.5% of all pairs of compound and target were hits. Unmarked numbers belong to inactive results.

What was measured:
Experiment in all cases: log2 fold change, soluble protein after heating vs DMSO (PISA); higher = thermal stabilisation; K562 lysate, 10 uM; active = over 0.2 and 3.5 SD of the protein, either way, in both replicates (recomputed)
ibrutinib = compound: C=CC(=O)N1CCC[C@@H](n2nc(-c3ccc(Oc4ccccc4)cc3)c3c(N)ncnc32)C1 [ibrutinib]
Method in brief: (§1)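 The values are log-two fold changes in thermal stability compared with solvent controls and come from duplicates. They were obtained by TMTpro 16plex LC-MS/MS, with channel sums equalised, on the supernatant after 21,000xg for 90 min. That supernatant came from crude K562 extract at 1 mg/mL protein treated with 10 μM compound for 30 min, heated for 3 min across 48°C-58°C, pooled and brought to 0.5% NP-40 at 4°C.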

[1] = compound: CC(=O)c1cnc2ccc(-c3cc(Cl)c(O)c(Cl)c3)nc2c1N[C@H]1CC[C@H](CN(C)C)CC1
Method in brief: as §1

ralimetinib = compound: CC(C)(C)Cn1c(N)nc2ccc(-c3[nH]c(C(C)(C)C)nc3-c3ccc(F)cc3)nc21 [ralimetinib]
Method in brief: as §1

[2] = compound: CC(C)(O)CC(=O)NCCn1ccc2ncnc(Nc3ccc(Oc4cccc(C(F)(F)F)c4)c(Cl)c3)c21
Method in brief: as §1

[3] = compound: CC(C)C1=C2N=C(C=C(N2N=C1)NCC3=CC=CC=C3)NCCCCCCN
Method in brief: as §1

[4] = compound: CC1=C(C(CC(=O)N1)C2=CC=C(C=C2)C(F)(F)F)C(=O)NC3=C(C=C4C(=C3)C=NN4)F
Method in brief: as §1

[5] = compound: CC1=C(C=C(C=C1)NC(=O)C2=CC(=CC=C2)C(C)(C)C#N)NC3=CC4=C(C=C3)N=CN(C4=O)C
Method in brief: as §1

[6] = compound: CC1=C(C=C(C=C1)NC(=O)C2=CC(=CC=C2)N(C)C)NC(=O)C3=CC=C(C=C3)O
Method in brief: as §1

[7] = compound: CC1=CC=C(C=C1)SC2=C3C=C(SC3=CN=C2)C(=O)N
Method in brief: as §1

[8] = compound: CC1=C(C2=C(C=C1)C(=O)C3=CC=CC=C3N2CCCN)C
Method in brief: as §1

UniProt P19793, sequence (P19793 whole entry, looked up): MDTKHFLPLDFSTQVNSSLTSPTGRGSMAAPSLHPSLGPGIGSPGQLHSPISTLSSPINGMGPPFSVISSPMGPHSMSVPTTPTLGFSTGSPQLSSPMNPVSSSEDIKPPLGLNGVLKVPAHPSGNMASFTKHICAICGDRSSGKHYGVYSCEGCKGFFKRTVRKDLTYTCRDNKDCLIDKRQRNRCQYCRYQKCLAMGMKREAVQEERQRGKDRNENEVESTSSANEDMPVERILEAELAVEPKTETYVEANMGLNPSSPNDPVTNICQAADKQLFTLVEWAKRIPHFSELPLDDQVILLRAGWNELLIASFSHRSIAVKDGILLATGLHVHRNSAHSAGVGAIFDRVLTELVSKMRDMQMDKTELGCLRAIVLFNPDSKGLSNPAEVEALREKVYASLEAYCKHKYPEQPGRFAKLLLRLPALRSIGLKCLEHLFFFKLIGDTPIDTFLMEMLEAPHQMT
UniProt O15027, sequence (O15027 whole entry, looked up): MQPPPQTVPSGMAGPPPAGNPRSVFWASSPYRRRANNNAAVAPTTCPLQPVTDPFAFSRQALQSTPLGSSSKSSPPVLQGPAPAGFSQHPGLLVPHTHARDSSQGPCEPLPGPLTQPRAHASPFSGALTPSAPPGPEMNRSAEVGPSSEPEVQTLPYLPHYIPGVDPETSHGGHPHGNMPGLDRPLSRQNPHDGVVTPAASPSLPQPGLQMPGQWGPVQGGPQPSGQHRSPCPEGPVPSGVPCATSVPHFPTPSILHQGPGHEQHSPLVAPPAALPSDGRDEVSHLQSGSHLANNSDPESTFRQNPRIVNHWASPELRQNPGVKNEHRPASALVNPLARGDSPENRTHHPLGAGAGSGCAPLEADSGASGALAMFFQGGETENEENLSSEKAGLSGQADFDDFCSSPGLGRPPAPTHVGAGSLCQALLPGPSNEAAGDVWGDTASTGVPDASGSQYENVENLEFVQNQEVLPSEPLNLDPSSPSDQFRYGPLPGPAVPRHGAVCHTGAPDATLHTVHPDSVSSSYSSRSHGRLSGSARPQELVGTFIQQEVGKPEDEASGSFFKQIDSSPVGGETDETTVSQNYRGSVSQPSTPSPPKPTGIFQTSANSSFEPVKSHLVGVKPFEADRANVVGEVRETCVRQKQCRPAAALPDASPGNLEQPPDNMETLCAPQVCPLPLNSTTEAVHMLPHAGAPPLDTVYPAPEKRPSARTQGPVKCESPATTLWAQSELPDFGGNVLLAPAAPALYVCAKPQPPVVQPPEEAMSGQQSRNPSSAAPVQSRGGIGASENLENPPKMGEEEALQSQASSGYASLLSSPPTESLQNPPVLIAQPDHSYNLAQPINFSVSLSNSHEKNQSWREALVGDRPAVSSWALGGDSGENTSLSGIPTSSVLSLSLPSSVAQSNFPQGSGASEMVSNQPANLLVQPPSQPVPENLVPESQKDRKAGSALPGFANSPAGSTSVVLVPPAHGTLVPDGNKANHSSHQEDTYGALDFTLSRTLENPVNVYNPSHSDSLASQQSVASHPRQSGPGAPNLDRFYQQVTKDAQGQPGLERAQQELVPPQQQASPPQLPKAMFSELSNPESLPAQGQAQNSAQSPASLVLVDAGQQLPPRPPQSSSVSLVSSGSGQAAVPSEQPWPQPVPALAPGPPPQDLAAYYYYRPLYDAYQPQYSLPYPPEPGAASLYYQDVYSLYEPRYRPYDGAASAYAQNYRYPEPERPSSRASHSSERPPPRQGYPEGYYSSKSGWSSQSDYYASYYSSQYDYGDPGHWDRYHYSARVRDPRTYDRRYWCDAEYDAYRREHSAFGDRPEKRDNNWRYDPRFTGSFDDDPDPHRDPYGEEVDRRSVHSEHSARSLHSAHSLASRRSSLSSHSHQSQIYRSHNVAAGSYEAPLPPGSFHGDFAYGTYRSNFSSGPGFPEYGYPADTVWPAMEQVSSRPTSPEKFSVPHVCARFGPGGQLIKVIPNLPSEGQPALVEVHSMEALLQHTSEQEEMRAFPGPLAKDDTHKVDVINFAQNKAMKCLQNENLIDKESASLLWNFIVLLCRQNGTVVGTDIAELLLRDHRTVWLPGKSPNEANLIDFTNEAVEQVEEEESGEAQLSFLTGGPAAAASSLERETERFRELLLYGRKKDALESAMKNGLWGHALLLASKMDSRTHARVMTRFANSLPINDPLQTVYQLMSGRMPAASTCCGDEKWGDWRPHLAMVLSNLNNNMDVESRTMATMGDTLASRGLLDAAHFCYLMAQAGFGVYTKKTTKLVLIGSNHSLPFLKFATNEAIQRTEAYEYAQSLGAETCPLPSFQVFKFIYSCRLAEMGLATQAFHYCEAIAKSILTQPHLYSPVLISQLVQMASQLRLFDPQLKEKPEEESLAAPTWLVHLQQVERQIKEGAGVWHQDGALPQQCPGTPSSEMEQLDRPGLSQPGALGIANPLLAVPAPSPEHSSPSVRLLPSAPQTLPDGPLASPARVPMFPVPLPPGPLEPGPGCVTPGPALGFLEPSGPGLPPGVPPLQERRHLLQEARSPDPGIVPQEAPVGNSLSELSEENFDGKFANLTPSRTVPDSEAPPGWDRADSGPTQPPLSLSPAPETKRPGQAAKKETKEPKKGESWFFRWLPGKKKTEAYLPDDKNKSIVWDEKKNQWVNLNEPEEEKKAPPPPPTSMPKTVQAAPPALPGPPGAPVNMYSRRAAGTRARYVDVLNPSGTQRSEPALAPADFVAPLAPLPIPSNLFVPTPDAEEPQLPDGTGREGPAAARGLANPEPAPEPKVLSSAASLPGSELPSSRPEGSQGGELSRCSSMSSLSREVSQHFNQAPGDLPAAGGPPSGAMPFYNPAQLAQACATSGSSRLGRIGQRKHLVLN
UniProt Q96JX3, sequence (Q96JX3 whole entry, looked up): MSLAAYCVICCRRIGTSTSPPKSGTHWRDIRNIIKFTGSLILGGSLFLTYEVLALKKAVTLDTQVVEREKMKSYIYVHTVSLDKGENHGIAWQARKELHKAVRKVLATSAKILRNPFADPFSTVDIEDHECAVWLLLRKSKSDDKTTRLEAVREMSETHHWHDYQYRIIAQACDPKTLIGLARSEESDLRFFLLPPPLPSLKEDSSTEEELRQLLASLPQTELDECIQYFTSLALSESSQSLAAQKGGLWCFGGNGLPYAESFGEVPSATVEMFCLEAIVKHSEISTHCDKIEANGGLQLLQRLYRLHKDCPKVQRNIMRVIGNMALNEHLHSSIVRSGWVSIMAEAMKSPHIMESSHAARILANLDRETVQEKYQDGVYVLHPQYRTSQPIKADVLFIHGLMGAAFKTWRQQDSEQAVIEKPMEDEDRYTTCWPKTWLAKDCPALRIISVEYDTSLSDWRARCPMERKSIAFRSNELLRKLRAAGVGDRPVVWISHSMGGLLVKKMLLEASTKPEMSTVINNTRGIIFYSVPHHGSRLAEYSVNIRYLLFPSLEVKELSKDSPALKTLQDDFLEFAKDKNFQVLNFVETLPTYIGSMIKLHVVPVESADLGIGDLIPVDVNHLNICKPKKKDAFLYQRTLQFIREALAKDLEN
UniProt Q7L0Q8, sequence (Q7L0Q8 whole entry, looked up): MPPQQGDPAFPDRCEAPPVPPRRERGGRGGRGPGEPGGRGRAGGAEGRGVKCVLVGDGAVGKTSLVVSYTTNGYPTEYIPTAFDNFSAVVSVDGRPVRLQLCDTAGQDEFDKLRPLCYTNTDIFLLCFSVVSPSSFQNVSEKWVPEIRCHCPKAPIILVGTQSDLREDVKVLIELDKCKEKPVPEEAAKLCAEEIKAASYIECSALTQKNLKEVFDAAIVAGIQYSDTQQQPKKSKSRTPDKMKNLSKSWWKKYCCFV
UniProt O75582, sequence (O75582 whole entry, looked up): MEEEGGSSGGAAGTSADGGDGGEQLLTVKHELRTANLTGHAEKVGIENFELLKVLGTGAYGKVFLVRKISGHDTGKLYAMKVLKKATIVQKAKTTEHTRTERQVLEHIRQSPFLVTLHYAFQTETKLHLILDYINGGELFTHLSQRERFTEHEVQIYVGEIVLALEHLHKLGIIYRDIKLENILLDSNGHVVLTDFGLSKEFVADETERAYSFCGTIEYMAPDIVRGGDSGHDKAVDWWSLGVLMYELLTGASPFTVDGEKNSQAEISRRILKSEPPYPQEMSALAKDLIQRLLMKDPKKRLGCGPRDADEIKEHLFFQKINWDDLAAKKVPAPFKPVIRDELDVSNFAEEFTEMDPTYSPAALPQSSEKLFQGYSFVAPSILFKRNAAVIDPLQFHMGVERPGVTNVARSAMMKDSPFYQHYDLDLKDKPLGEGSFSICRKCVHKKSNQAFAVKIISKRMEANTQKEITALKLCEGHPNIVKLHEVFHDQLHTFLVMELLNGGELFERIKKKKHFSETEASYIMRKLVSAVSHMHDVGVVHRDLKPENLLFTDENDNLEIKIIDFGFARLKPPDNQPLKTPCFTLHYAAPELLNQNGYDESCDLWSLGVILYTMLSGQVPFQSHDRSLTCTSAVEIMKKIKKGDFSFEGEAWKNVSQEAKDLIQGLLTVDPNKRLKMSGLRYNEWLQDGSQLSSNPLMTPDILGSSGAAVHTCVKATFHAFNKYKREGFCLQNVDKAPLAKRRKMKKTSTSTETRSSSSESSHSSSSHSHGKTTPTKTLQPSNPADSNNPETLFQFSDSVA
UniProt Q96LT9, sequence (Q96LT9 whole entry, looked up): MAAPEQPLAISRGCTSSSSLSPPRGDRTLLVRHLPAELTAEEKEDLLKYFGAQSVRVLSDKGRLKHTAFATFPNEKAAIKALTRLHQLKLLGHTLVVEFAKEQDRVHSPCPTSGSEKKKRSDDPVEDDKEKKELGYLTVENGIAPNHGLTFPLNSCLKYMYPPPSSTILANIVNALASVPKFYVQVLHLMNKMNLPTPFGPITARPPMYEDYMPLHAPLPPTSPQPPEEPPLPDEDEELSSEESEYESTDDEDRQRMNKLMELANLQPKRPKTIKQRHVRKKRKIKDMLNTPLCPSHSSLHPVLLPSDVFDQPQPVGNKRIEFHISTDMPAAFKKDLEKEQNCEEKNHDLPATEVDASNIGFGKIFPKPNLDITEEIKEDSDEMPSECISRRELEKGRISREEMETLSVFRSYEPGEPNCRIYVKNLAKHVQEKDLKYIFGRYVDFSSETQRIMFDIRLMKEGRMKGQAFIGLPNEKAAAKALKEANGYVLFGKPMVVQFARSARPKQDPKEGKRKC

Target	log2 fold change (ibrutinib)	log2 fold change [1]	log2 fold change (ralimetinib)	log2 fold change [2]	log2 fold change [3]	log2 fold change [4]	log2 fold change [5]	log2 fold change [6]	log2 fold change [7]	log2 fold change [8]
RETREG2 (UniProt Q8NC44)	0.011	0.009	0.071	-0.129	0.062	0.127	0.051	0.116	0.011	
RHOA (UniProt P61586)	0.36	-0.041	0.014	0.094	0.031	0.003	-0.02	-0.022	-0.006	0.093
RAPGEF4 (UniProt Q8WZA2)	-0.026	-0.129	-0.001	-0.328	0.044		0.442	-0.004	-0.166	0.046
SCCPDH (UniProt Q8NBX0)	0.155	-0.042	0.083	0.112	0.122	-0.017	0.055	-0.098	0.187	-0.068
RAB8B (UniProt Q92930)	-0.03	-0.018	-0.035	-0.013	-0.003	0.051	0.01	0.099	-0.06	-0.001
SEC16A isoform 5 (UniProt O15027)	0.035	-0.021	-0.013	0.015	0.01	0.019	-0.121	0.011	-0.031	0.004
RCOR3 isoform 3 (UniProt Q9P2K3)	-0.009	-0.03	0.014	-0.004	0.011	0	-0.038	0.002	-0.011	0.002
RPS29 (UniProt P62273)	0.002	0.025	-0.138	0.03	-0.109	0.086	-0.108	-0.068	0.058	-0.093
RYR1 (UniProt P21817)	0.091	0.008	-0.028	-0.012	-0.088		0.195	-0.032	0.013	-0.014
RPL31 (UniProt P62899)	-0.031	-0.011	0.009	-0.022	0.003	-0.06	-0.013	-0.021	0.016	-0.043
RNASEH2B (UniProt Q5TBB1)	-0.001	-0.032	0.026	0	0.031	-0.025	0.005	0.025	0.009	0.024
RAI14 isoform 2 (UniProt Q9P0K7)	-0.019	-0.007	-0.011	-0.01	-0.004	0.017	0.01	0.024	0.001	-0.024
RBM4 (UniProt Q9BWF3)	0.006	0.021	0.008	-0.014	0.023	0.028	-0.154	0.025	-0.004	0.005
ROBO2 isoform 3 (UniProt Q9HCK4)		-0.015	0.103	-0.287	-0.045		0.022	0.177	-0.053	
RBM4 isoform 3 (UniProt Q9BWF3)							-0.092			
SCNM1 (UniProt Q9BWG6)		-0.026	0.013	0.012	0.062	0.065	0.06	-0.069	-0.221	-0.189
SEMA4G isoform 2 (UniProt Q9NTN9)					-0.013		-0.137			-0.021
RNASEH2B, A0A1B0GUE7		-0.017				-0.12			0.09	
RUFY2 isoform 1 (UniProt Q8WXA3)	0.068		-0.031	0.005		-0.118	-0.101	-0.033		
RNF170 (UniProt Q96K19)	-0.006	0.107			0.084	0.302			-0.036	-0.035
RLIM (UniProt Q9NVW2)	0.014						0.465			
RPS6KA5 (UniProt O75582)		0.173	-0.02	-0.055	-0.027	0.011	-0.441 (active)	0.004	0.005	-0.04
SELENOK (UniProt Q9Y6D0)	0.05	-0.134				0.092			0.022	-0.164
RXRA (UniProt P19793)		-0.028	-0.033	0.087	0.066	0.059	-0.02	-0.036	0	0.063

Target	log2 fold change (ibrutinib)	log2 fold change [1]	log2 fold change (ralimetinib)	log2 fold change [2]	log2 fold change [3]	log2 fold change [4]	log2 fold change [5]	log2 fold change [6]	log2 fold change [7]	log2 fold change [8]
SERAC1 (UniProt Q96JX3)	0.066				-0.115	0.051				-0.193
RHBDD1 (UniProt Q8TEB9)	-0.059	-0.518 (active)							0.038	
RNPC3 (UniProt Q96LT9)		0.017	0.02	-0.029	-0.122	-0.027	-0.028	0.054	-0.003	-0.015
RNF24 isoform 2 (UniProt Q9Y225)	-0.051				0.33	-0.026	0.092			
S100A6 (UniProt P06703)		-0.082	0.117	0.152	-0.01		0.04	0.199	0.032	0.793 (active)
RNF2 (UniProt Q99496)			-0.053	-0.01	0.017	0.009	-0.048	0.024		-0.081
RDH11 (UniProt Q8TC12)		-0.021	0.005	-0.043	0.068	-0.013	-0.037	-0.039	-0.111	-0.039
SAP30 (UniProt O75446)	0.058	0.033				0.101	0.016		0.006	-0.007
RFNG (UniProt Q9Y644)						0.023				
SEC16A isoform 3 (UniProt O15027)			-0.283	-0.122				-0.023		-0.006
RAB5IF isoform 5 (UniProt Q9BUV8)	-0.039	-0.029			-0.163	0.086			0.073	-0.165
RFWD3 (UniProt Q6PCD5)	-0.001		0.039	-0.059	0.066	0.059	0.087	-0.007		-0.06
RAD17 (UniProt O75943)	0.023		0.054	0.041		0.026	-0.041	0.049		-0.029
RBM45 (UniProt Q8IUH3)		-0.077				-0.127	0.038		0.487 (active)	
RAD54L2 (UniProt Q9Y4B4)	-0.005	0.23			-0.073	0.131	0.031		0.094	-0.051
QSER1, A0A3B3IRW6		-0.047	-0.014	-0.021	-0.009	-0.001	0.009	0.087	-0.087	0.037
SEC16A isoform 2 (UniProt O15027)			-0.103	-0.062				0.167		
RHOU (UniProt Q7L0Q8)		-0.007	0.057	0.009	0.066	0.012	-0.003	0.019	0.045	0.015
RMI2 (UniProt Q96E14)			-0.061	0.007	-0.032		0.011	0.039		0.021
RALGAPB isoform 3 (UniProt Q86X10)	0.106									-0.087
RBBP7 (UniProt C9J7L0)						-0.187				
SATB2 (UniProt Q9UPW6)		-0.005	0.037	-0.004	-0.029	-0.007	-0.027	0.002	0.047	-0.023
RECQL4 (UniProt O94761)	0.016		-0.034	-0.06	0.039	-0.017	0	0.044		0.076
